Compounds with a hit are over-represented: about 3.2% of the library has one in this group of screens.
LASV entry inh = qHTS for Inhibitors of binding or entry into cells for Lassa Virus. Lassa virus pseudotype entry inhibition, cell reporter. Potency, µM (series often up to 37.9 µM), for the others: top-dose activity change, negative = inhibition, most hits filed as inhibitors. actives 1.2% (n = 300,000). AID 540256, 2011; calls by dose curve; tested in HEK293 cells; note: nearly all actives have a fitted effect of over 50% in size
Vaccinia mCherry = qHTS for Stage-Specific Inhibitors of Vaccinia Orthopoxvirus: mCherry Reporter Primary qHTS | Vaccinia virus mCherry reporter infection, fluorescence | Potency, µM (doses to about 36.5 µM), inactives show top-dose activity change, negative = inhibition, usual class: inhibitors | actives 0.63% (n = 310,000); calls by dose curve; tested in A549 cells; note: nearly all actives have a fitted effect of over 35% in size
FMDV inh = High Throughput Screening for Foot and Mouth Disease Virus Antivirals. FMDV antiviral cell-based qHTS. actives 1.2% (n = 410,000). AID 1159524, 2015. Potency, µM (series often up to 57.9 µM), without a hit: at the top dose activity change, negative = inhibition, most hits filed as inhibitors; calls by dose curve; tested in HEK293T cells; note: read-out not given here; nearly all actives have a fitted effect of over 45% in size
Marburg entry inh = qHTS for inhibitors of binding or entry into cells for Marburg Virus. Marburg virus pseudotyped entry inhibition, cell reporter. actives 1.8% (n = 300,000). Potency, µM (highest dose often 37.8 µM), for inactives: top-dose activity change, negative = inhibition, hits mostly inhibitors; calls by dose curve; tested in HEK293 cells
Vaccinia Venus = qHTS for Stage-Specific Inhibitors of Vaccinia Orthopoxvirus: Venus Reporter Primary qHTS | Vaccinia virus Venus reporter expression, fluorescence | Potency, µM (top dose mostly 36.5 µM), for the others: at the highest dose activity change, negative = inhibition, actives largely listed as inhibitors | actives 0.46% (n = 330,000) | AID 720580, 2013; calls by dose curve; tested in A549 cells; note: nearly all actives have a fitted effect of over 30% in size
The depositor's hits bear a star; i = inactive; u = inconclusive; x = not tested or not shown; ! = not active in a repeat; [ ] = dose if it differs, or a comment. % is set by controls: 0 for no effect and ±100 for the full control effect; potency is the fitted concentration of half-maximal effect.

SMILES | LASV entry inh | Vaccinia mCherry | FMDV inh | Marburg entry inh | Vaccinia Venus
CCN(CC(=O)Nc1c(F)cccc1F)C(=O)c1ccc(N2CCCCC2)c([N+](=O)[O-])c1 | 7.08µM* | -11.4% | -20.6% | u | -25.3%
Fc1ccc(N2CCN(Cc3ccc4c(c3)CN(Cc3cccn3-c3cccnc3)CCO4)CC2)cc1 | x | -5.3% | u | x | -3.6%
COc1ccc2c(c1)nc(N)n2Cc1ccccc1 | -11.4% | -6.2% | 0.0% | u | -15.6%
COc1ccccc1CNS(=O)(=O)c1ccc2c(c1)NC(=O)CO2 | x | x | 17.1% | x | x
COCC(C)N1C(=O)Cc2c1nc(N)c1c(N)nc(N3CCN(c4ccccc4F)CC3)c(C#N)c21 (stereo not given) | u | u | 31.6µM* | 16.4µM* | -1.5%
O=C(NCCOc1ccccc1)C1C(=O)Nc2ccccc2C(=O)N1C1CCCCC1 (stereo not given) | x | -14.9% | -21.5% | x | -7.1%
Cc1ccc(S(=O)(=O)N2C[C@H]3n4c(=O)ccc(=O)n4C[C@H](OC(=O)NCC4CCCCC4)[C@@]3(O)C2)cc1 | x | u | 31.6µM* | x | u
O=C(CCC(=O)c1ccc(F)cc1)OCc1nnc(-c2ccc([N+](=O)[O-])cc2)o1 | -0.7% | -13.9% | -15.0% | u | -2.5%
COc1cc(/C=N/Nc2nn3cnnc3c3ccccc23)ccc1O | u | u | -5.3% | -29.4% | -9.3%
COc1ccccc1NC(=O)c1cc(Sc2nncn2C)nc2ccccc12 | -0.4% | x | -9.2% | -5.4% | 11.2µM*
Cc1c(CCC(=O)O)c(=O)n2c([nH]c3ccccc32)c1C#N | -3.9% | x | -8.3% | -6.6% | x
COc1ccc(/C=N/NC(=O)c2cnccn2)cc1O | 23.6% | i | 17.2% | u | -10.7%
O=C(CCc1nc(-c2ccc(F)cc2)no1)Nc1cccc(C(=O)NC2CC2)c1 | x | x | 39.8µM* | x | x
CCCCCCn1c(=O)n2n(c1=O)C[C@]1(OC(=O)NC3CCCC3)CN(S(=O)(=O)c3ccc(C)cc3)C[C@]1(O)C2 | x | -0.7% | 0.0% | x | u
CCN(CC)S(=O)(=O)c1cc(NC(=O)Cn2ncc(Cl)c(Cl)c2=O)ccc1C | x | u | -93.0% | x | u
CCCCCOC(=O)C1=C(C)Nc2ncnn2C1c1cccs1 (stereo not given) | 20.6µM* | u | u | u | u
CCS(=O)(=O)CCSc1nc(C)cc(C)c1C#N | u | -13.0% | x | -28.3% | -11.4%
COc1cccc(/C=N/Nc2ncnc3scc(-c4ccccc4)c23)c1O | 5.17µM* | 2µM* | -1.7% | 1.41µM* | u
Cc1ccn2cc(-c3cccc([N+](=O)[O-])c3)nc2c1 | 4.47µM* | -12.0% | -10.4% | u | -10.0%
O=C(Nc1cc(Sc2ccccn2)cc([N+](=O)[O-])c1)c1ccc(Cl)cc1 | u | x | 28.2µM* | u | 10µM*
S=c1[nH]nc(-c2cccc(Cl)c2)n1/N=C/c1ccc(-c2ccccc2Br)o1 | x | x | -7.1% | x | x
CCOC(=O)CSC1=C(C#N)[C@H](c2ccc(OC)cc2)C2=C(CC(C)(C)CC2=O)N1 | x | x | x | -12.6% | x
CC(C)COCc1ccc(O)c2ncccc12 | u | 10µM* | -14.8% | u | u
C[C@@H]1CC[C@H]2C(=O)O[C@@H](COc3ccc(C(C)(C)C)cc3)CN2[C@@H]1c1ccc(Br)cc1 | -4.5%[14.3 µM] | x | x | u | x
COc1ccc(C(NC(C)=O)c2ccc3cccnc3c2O)c(OC)c1 (stereo not given) | 6.31µM* | x | 0.0% | u | u
SMILES | LASV entry inh | Vaccinia mCherry | FMDV inh | Marburg entry inh | Vaccinia Venus
COc1cc(OC)c(NC(=O)c2ccc3nc(C(C)C)oc3c2)cc1Cl | -5.5%[46.1 µM] | i | 12.6µM* | x | -20.0%
C[C@]12CC[C@H](O)C[C@H]1CCC1C2CC[C@]2(C)[C@@H](c3ccc(=O)oc3)C[C@H]3O[C@]132 (stereo not given in full) | x | 1.26µM* | x | x | 1.12µM*
COc1ccccc1NC(=O)C1=C(C)Nc2nc(SCC(=O)c3ccc(C)cc3)nn2C1c1ccc(F)cc1 (stereo not given) | 23.8%[46.1 µM] | -21.7% | -11.1% | x | -6.6%
CN1C(=O)C(=Cc2cn(CC(=O)N3CCCC3)c3ccccc23)C(=O)N(C)C1=O | 1.3%[46.1 µM] | -9.2% | 23.4% | 0.5%[46.1 µM] | 11.3%
CCCCCCN1C[C@H](n2cc(COC(=O)c3ccccc3)nn2)[C@@H](O)C[C@@H]1c1ccc(Cl)cc1 | x | u | u | x | 10µM*
Cc1ccc(C)n1Cc1ccc(C(=O)O)cc1 | -4.2% | x | 2.7% | 9.2µM* | x
C#CCn1c(O)c(N=NC(=O)C(O)c2ccccc2)c2ccccc21 (stereo not given) | -0.8% | 12.6µM* | 20.5% | -1.2%[46.1 µM] | u
CN(C)c1ccc(/C=C/c2ccnc3c(N)cccc23)cc1 | x | -17.9% | x | x | -11.7%
O=C(Nc1ccc(F)cc1)N(Cc1cccs1)Cc1cc2cc3c(cc2[nH]c1=O)OCO3 | u | u | 17.8µM* | u | u
C[C@@H]1CN(Cc2ccc3c(c2)CN(Cc2cccn2-c2cccnc2)CCO3)C[C@H](C)O1 | x | -19.2% | -4.4% | x | -13.6%
O=[N+]([O-])c1ccc(S(=O)(=O)c2ccccc2)nc1 | x | -20.2% | 35.5µM* | x | u
C=CC[n+]1c(-c2ccc(OC)cc2)csc1NNC(=O)Nc1ccccc1 | u | -24.7% | x | -50.2% | -22.8%
CC(C)(C)c1ccc(C(=O)NNc2ncnc3c2cnn3-c2ccccc2)cc1 | u | -6.9% | 17.4% | x | -1.4%
N#CC(C#N)=C1NC2(CCCCC2)Cc2ccccc21 | x | x | -20.7% | x | x
CC(C)C[C@H](CO)N(Cc1ccccc1)S(=O)(=O)N(Cc1ccccc1)[C@@H](CO)CC(C)C | x | 14.1µM*! | u | x | u
O=C(Nc1cccc(Cl)c1)Nc1cc(S(=O)(=O)N2CCCCC2)ccc1Cl | u | -24.8% | u | 3.98µM* | u
O=C(c1cc(N2C(=O)C3C4CCC(C4)C3C2=O)ccc1Cl)N1CCN(c2ccc(F)cc2)CC1 (stereo not given) | 4.8% | -4.0% | 31.6µM* | u | -21.7%
CCOC(=O)N=Nc1c2ccccc2c2nc3no[nH]c3nc12 | u | 0.501µM* | 2µM* | u | 0.501µM*
COc1ccccc1N1CCN(C2C(=O)Nc3ccccc3-n3nnnc32)CC1 (stereo not given) | x | i | -3.4% | x | -26.8%
Cc1ccccc1NC(=O)/C(=C/c1ccco1)c1ccccc1 | -6.9% | -24.7% | 0.0% | -22.8% | -6.8%
Cc1cc2oc(C(=O)Nc3ccc(S(=O)(=O)N4CCC(C)CC4)cc3)cc(=O)c2cc1C | 4.3%[46.1 µM] | -19.1% | -18.9% | 21.2%[46.1 µM] | -6.6%
